The record followed here is publication PMC12670160, “A drug-repurposing screen of FDA- and EMA-approved drugs identifies two NF-κB inhibitors active against eumycetoma” (Journal of Antimicrobial Chemotherapy, 2025).

Counter-ions that a name gives are not always drawn. Out of some 5,300 compounds screened, about 130 (2.5%) showed an effect of 50% or more. The full list was thinned out, with strong results kept by preference.

The experiment has as its system M. mycetomatis strain mm55. To be noted: primary screen, metabolic activity vs growth control; 96 h, 2 µM; inhibitor.
Consider `Cc1ccnc(NC(=O)C(C)c2cccc(C(=O)c3ccccc3)c2)c1` (stereo not drawn) [ONC0003716, piketoprofen], for which the “% viability” value amounted to 97.11%.

`CC1(C)[C@@H](OC(=O)CCC(=O)O)CC[C@]2(C)[C@H]3C(=O)C=C4[C@@H]5C[C@@](C)(C(=O)O)CC[C@]5(C)CC[C@@]4(C)[C@]3(C)CC[C@@H]12` [ONC0000604, carbenoxolone sodium]: the “% viability” value came to 49.18%.

With `[H]/N=C(\N/C(=N/[H])NCCCCCCNC(=N)NC(=N)Nc1ccc(Cl)cc1)Nc1ccc(Cl)cc1` [ONC0000326, chlorhexidine dihydrochloride], the “% viability” value was 77.24%.

For `CC(=O)O[C@@H]1CC[C@@]2(C)[C@@H](CC[C@]3(C)[C@@H]2C(=O)C=C2[C@@H]4[C@@H](C)[C@H](C)CC[C@]4(C)CC[C@]23C)[C@@]1(C)C(=O)O` [ONC0002083, akba], the “% viability” value is recorded as 67.6%.

With `CC(O)COC[C@H]1O[C@@H]2O[C@H]3[C@H](O)[C@@H](O)[C@@H](O[C@H]4[C@H](O)[C@@H](O)[C@@H](O[C@H]5[C@H](O)[C@@H](O)[C@@H](O[C@H]6[C@H](O)[C@@H](O)[C@@H](O[C@H]7[C@H](O)[C@@H](O)[C@@H](O[C@H]8[C@H](O)[C@@H](O)[C@@H](O[C@H]1[C@H](O)[C@H]2O)O[C@@H]8COCC(C)O)O[C@@H]7COCC(C)O)O[C@@H]6COCC(C)O)O[C@@H]5COCC(C)O)O[C@@H]4COCC(C)O)O[C@@H]3COCC(C)O` (stereo partly drawn) [ONC0003826, hydroxypropylbetacyclodextrin], the “% viability” value was determined as 73.6%.

Turning to `COc1ccc([C@]2(O)CC[C@@H](N3CC[C@@H](NC(=O)CNC(=O)c4cccc(C(F)(F)F)c4)C3)CC2)cn1` [ONC0000726, incb 3284], the “% viability” value turned out to be 81.5%.

As for `CCC(C)CC(C)CCCCCCCCC(=O)N[C@H]1C[C@@H](O)[C@@H](NCCN)NC(=O)[C@@H]2[C@@H](O)CCN2C(=O)[C@H]([C@H](O)CCN)NC(=O)[C@H]([C@@H](O)[C@H](O)c2ccc(O)cc2)NC(=O)[C@@H]2C[C@@H](O)CN2C(=O)[C@H]([C@@H](C)O)NC1=O` (stereo partly drawn) [ONC0002201, caspofungin acetate], the “% viability” value was found to be 69.7%.

For the compound `Clc1cccc(Cl)c1N=C1NCCN1` [ONC0004193, clonidine hydrochloride], the “% viability” value is reported as 96.49%.

For the compound `CCS(=O)(=O)N(C)[C@H]1c2cc(C#N)ccc2OC(C)(C)[C@@H]1O` [ONC0002693, chromanol293b3r4s], the “% viability” value came to 103.9%.

Regarding `CNC(=O)ON(C(C)=O)C(=O)NC` [ONC0003740, caracemide], the “% viability” value was 136.5%.

With `Nc1nonc1C(=NO)Nc1ccc(F)c(Cl)c1` [ONC0002386, ido5l], the “% viability” value was found to be 106.2%.

As for `COc1ccc(NS(=O)(=O)c2ccc(N)cc2)nn1` [ONC0000622, sulfamethoxypyridazine], the “% viability” value came to 113.3%.

Take `COc1c2occc2cc2ccc(=O)oc12` [ONC0005318, methoxsalen]: the “% viability” value was 102.8%.

Consider `CCS(=O)(=O)N(C)[C@@H]1c2cc(C#N)ccc2OC(C)(C)[C@H]1O.CCS(=O)(=O)N(C)[C@H]1c2cc(C#N)ccc2OC(C)(C)[C@@H]1O` [ONC0001571, chromanol], for which the “% viability” value worked out at 78.85%.

As for `COc1ccc(Nc2nccc(NCCO)n2)cc1` [ONC0000720, cardiogenolc], the “% viability” value came to 79.31%.
